Values joined by “and” are separate entries in the source; they are usually repeats but may differ in a detail not shown here. Identical values can stand only once.
How the values were obtained:
[1] = system: Epidermal growth factor receptor (Homo sapiens), P00533 [T790M]; settings: at 1 µM
[2] = system: Epidermal growth factor receptor (Homo sapiens), P00533 [L858R,T790M]; settings: at 0.1 µM
[3] = system: Epidermal growth factor receptor (Homo sapiens), P00533 [L858R,T790M]; settings: at 1 µM
[4] = target: Ephrin type-A receptor 2 (Homo sapiens) (UniProt P29317); settings: at 0.1 µM
[5] = target: Ephrin type-A receptor 2 (Homo sapiens) (UniProt P29317); settings: at 1 µM
[6] = target: T1, Ephrin type-A receptor 3 (Homo sapiens) (UniProt P29320); settings: at 0.1 µM
T1 sequence (whole entry): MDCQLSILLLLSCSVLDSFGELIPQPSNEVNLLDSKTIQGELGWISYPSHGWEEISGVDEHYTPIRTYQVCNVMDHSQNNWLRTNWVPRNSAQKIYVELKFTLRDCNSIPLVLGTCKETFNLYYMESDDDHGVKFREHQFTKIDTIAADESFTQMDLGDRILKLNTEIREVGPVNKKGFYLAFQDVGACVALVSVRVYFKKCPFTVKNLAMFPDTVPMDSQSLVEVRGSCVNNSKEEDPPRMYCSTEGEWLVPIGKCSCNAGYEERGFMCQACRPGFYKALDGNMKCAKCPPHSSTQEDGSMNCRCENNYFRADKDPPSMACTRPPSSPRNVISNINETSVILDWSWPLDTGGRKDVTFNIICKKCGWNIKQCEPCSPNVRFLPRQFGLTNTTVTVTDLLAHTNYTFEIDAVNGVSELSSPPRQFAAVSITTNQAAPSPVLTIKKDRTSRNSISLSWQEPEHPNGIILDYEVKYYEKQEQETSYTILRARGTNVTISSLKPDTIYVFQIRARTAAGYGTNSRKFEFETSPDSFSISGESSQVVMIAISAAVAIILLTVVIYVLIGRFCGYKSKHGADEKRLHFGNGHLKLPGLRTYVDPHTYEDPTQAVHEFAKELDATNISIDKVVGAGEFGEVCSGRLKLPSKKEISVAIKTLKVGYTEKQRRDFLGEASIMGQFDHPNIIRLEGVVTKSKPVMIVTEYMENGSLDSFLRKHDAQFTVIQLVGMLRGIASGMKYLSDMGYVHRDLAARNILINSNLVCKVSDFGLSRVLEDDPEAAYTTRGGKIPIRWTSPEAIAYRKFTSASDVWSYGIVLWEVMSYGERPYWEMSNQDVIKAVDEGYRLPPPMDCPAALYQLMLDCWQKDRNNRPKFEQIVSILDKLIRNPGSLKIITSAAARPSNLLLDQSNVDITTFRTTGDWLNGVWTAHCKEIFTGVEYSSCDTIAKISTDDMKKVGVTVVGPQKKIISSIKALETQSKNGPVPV

[7] = target: T1, Ephrin type-A receptor 3 (Homo sapiens); settings: at 1 µM
[8] = target: Ephrin type-A receptor 4 (Homo sapiens) (UniProt P54764); settings: at 0.1 µM
Sequence of Ephrin type-A receptor 4 (Homo sapiens) (P54764 whole entry): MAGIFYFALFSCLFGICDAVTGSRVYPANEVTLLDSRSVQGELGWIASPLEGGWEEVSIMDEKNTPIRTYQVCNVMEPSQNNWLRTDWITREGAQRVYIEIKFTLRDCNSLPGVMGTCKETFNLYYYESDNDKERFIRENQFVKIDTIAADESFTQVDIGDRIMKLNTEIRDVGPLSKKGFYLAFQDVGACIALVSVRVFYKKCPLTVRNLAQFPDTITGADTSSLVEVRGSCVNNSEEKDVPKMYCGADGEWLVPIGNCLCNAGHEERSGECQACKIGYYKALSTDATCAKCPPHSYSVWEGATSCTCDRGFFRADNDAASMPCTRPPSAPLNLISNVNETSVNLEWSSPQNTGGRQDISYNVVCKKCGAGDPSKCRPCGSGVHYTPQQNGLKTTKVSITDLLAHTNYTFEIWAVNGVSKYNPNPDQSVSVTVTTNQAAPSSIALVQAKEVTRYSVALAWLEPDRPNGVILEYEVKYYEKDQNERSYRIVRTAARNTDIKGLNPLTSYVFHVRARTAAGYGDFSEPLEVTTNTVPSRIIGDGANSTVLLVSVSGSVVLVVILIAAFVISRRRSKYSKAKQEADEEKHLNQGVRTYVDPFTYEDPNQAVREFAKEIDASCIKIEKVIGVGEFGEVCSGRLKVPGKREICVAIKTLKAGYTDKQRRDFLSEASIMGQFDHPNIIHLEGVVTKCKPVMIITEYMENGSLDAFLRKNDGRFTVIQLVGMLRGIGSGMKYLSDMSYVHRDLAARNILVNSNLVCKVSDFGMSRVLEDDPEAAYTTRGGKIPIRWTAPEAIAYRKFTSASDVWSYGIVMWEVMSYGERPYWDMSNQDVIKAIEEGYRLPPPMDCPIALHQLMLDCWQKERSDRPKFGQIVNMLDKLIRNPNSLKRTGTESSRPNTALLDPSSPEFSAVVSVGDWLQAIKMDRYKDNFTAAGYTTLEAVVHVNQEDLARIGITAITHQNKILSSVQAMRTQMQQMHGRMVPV

[9] = target: Ephrin type-A receptor 4 (Homo sapiens) (UniProt P54764); settings: at 1 µM
[10] = target: T2, Ephrin type-B receptor 2 (Homo sapiens) (UniProt P29323); settings: at 0.1 µM
T2 sequence (whole entry): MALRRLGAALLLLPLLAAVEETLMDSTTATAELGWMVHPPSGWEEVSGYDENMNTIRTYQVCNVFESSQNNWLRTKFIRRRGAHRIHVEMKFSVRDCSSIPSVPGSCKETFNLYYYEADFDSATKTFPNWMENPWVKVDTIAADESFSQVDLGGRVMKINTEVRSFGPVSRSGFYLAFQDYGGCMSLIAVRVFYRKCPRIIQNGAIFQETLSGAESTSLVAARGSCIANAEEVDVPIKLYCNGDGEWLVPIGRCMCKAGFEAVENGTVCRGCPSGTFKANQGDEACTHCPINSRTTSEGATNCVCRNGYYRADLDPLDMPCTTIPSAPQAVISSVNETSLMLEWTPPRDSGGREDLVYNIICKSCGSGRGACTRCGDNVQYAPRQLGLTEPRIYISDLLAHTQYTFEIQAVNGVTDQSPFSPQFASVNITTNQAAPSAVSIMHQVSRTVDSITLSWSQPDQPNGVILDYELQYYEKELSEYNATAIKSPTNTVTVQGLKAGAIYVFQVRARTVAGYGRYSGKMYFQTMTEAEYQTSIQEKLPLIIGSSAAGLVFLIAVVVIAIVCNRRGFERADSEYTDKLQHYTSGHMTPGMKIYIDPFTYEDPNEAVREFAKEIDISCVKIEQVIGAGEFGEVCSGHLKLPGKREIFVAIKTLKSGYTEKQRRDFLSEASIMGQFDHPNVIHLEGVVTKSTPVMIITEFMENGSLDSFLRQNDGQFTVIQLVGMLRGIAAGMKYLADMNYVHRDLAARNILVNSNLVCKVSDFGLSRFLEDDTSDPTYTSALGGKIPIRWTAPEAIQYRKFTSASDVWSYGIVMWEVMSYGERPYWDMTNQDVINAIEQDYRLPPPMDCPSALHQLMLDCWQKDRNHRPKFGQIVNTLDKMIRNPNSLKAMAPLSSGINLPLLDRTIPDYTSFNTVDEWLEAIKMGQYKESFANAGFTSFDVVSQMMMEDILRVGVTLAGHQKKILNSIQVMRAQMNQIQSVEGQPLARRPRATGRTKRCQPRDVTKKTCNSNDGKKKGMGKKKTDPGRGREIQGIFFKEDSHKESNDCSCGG

[11] = target: T2, Ephrin type-B receptor 2 (Homo sapiens); settings: at 1 µM
[12] = target: T3, Ephrin type-B receptor 3 (Homo sapiens) (UniProt P54753); settings: at 0.1 µM
T3 sequence (whole entry): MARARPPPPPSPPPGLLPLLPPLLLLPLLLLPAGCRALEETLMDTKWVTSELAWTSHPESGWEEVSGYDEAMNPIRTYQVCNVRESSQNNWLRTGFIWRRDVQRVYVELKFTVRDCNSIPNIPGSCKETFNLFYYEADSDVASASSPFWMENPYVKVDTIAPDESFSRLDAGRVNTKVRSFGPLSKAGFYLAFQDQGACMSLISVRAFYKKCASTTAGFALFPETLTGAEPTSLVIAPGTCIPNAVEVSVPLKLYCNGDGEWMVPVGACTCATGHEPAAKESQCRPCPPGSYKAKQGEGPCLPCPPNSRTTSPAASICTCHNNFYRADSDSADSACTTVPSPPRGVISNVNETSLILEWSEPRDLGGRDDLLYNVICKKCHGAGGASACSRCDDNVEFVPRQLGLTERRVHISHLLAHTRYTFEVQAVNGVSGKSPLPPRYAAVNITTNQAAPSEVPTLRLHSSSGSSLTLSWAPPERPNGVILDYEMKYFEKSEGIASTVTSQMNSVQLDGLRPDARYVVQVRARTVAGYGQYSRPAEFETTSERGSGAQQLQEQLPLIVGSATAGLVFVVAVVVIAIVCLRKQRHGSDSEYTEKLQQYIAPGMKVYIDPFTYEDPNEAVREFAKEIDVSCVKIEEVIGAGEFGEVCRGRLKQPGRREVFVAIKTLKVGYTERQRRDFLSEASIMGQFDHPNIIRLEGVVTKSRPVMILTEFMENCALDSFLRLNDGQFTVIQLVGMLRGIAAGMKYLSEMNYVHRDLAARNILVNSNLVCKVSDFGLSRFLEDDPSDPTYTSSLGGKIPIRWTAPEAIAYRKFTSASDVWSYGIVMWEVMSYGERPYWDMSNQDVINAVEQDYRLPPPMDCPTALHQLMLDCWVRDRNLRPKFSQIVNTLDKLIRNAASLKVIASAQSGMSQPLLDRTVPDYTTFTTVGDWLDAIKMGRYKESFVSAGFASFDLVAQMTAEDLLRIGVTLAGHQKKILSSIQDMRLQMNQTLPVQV

[13] = target: T3, Ephrin type-B receptor 3 (Homo sapiens); settings: at 1 µM
[14] = target: T4, Ephrin type-B receptor 4 (Homo sapiens) (UniProt P54760); settings: at 0.1 µM
T4 sequence (whole entry): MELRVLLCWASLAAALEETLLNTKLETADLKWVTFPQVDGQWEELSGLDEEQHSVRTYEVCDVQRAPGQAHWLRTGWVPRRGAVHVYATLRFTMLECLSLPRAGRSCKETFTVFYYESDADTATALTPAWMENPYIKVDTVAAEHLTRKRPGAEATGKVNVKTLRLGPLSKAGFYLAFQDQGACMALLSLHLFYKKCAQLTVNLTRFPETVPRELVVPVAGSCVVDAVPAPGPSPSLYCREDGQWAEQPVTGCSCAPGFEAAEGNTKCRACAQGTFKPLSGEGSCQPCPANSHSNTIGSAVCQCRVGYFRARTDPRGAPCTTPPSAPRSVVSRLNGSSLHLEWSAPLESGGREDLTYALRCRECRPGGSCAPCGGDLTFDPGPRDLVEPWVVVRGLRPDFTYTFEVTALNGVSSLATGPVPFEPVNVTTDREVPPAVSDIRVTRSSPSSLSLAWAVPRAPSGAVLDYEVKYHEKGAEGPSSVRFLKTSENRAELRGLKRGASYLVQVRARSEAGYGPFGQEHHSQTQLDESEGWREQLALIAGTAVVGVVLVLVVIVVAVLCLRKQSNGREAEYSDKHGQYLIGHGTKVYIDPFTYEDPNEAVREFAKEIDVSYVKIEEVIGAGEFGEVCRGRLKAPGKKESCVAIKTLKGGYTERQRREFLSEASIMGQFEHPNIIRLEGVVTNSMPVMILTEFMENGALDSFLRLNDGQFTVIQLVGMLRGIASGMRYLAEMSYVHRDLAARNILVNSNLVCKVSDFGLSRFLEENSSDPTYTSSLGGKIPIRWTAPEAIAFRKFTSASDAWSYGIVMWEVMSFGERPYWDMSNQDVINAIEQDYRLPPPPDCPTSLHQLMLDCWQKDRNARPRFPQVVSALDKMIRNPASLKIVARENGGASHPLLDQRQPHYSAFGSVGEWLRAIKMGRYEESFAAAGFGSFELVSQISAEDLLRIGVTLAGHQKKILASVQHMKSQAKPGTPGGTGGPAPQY

[15] = target: T4, Ephrin type-B receptor 4 (Homo sapiens); settings: at 1 µM
[16] = target: Receptor tyrosine-protein kinase erbB-2 (Homo sapiens) (UniProt P04626); settings: at 0.1 µM
[17] = target: Receptor tyrosine-protein kinase erbB-2 (Homo sapiens) (UniProt P04626); settings: at 1 µM
[18] = target: Receptor tyrosine-protein kinase erbB-4 (Homo sapiens) (UniProt Q15303); settings: at 0.1 µM
Sequence of Receptor tyrosine-protein kinase erbB-4 (Homo sapiens) (Q15303 whole entry): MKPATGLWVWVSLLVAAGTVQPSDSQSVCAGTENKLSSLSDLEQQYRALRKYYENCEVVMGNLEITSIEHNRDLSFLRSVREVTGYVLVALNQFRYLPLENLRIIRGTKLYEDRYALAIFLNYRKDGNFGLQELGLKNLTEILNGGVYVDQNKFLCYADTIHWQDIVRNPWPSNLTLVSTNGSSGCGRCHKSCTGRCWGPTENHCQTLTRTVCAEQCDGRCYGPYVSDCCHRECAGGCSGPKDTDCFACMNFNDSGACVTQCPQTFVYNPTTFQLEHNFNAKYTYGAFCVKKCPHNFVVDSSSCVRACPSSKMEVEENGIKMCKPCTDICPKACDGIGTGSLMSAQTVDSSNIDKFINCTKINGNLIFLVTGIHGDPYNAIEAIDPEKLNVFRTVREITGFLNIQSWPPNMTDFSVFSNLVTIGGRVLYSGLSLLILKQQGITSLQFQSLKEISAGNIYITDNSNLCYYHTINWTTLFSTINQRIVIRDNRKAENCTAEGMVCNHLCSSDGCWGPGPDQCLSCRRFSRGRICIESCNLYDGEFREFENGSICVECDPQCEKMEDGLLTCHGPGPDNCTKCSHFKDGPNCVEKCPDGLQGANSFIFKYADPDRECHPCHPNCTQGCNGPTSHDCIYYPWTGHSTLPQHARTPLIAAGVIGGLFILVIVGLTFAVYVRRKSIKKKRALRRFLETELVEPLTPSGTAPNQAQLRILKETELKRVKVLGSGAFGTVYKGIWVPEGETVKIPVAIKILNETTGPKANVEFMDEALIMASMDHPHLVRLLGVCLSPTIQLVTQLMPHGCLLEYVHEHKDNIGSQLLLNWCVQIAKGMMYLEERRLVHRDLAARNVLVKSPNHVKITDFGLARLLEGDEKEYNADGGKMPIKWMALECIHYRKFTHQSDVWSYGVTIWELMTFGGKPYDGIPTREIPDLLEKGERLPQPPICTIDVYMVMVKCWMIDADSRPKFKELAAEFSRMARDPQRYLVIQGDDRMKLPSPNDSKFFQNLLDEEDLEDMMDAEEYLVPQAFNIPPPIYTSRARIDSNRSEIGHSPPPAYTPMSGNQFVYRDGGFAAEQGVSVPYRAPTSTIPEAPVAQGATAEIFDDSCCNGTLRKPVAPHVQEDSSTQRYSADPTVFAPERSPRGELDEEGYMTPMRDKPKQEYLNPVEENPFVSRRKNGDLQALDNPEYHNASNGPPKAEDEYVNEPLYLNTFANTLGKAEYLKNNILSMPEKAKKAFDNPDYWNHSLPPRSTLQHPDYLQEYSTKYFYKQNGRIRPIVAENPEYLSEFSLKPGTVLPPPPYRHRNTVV

[19] = target: Receptor tyrosine-protein kinase erbB-4 (Homo sapiens) (UniProt Q15303); settings: at 1 µM
[20] = target: Tyrosine-protein kinase Fer (Homo sapiens) (UniProt P16591); settings: at 0.1 µM;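 note: reported figures are averaged percent inhibition of FER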
Sequence of Tyrosine-protein kinase Fer (Homo sapiens) (P16591 whole entry, looked up): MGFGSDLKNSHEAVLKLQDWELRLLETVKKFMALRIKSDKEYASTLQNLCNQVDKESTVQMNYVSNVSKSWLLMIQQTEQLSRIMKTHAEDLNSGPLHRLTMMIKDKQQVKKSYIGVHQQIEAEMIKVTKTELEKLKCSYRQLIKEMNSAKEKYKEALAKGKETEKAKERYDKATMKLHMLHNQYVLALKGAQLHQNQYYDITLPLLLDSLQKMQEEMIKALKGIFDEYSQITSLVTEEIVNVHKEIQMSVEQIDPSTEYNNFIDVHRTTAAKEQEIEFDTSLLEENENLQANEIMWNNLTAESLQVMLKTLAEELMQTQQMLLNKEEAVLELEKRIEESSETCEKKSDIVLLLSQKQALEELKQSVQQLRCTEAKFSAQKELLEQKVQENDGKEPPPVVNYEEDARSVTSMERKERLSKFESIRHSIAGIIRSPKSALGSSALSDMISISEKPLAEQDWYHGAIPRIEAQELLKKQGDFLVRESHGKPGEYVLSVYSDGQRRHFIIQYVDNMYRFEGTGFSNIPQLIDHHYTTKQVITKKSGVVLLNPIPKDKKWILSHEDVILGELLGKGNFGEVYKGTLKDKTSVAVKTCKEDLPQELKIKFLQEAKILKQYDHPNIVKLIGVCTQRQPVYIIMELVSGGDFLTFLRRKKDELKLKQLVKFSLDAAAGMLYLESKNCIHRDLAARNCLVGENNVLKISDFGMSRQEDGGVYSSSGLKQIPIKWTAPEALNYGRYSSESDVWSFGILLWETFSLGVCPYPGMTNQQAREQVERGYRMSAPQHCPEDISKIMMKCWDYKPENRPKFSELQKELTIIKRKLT

Sequence of Epidermal growth factor receptor (Homo sapiens), P00533 [T790M] (P00533 whole entry T790M): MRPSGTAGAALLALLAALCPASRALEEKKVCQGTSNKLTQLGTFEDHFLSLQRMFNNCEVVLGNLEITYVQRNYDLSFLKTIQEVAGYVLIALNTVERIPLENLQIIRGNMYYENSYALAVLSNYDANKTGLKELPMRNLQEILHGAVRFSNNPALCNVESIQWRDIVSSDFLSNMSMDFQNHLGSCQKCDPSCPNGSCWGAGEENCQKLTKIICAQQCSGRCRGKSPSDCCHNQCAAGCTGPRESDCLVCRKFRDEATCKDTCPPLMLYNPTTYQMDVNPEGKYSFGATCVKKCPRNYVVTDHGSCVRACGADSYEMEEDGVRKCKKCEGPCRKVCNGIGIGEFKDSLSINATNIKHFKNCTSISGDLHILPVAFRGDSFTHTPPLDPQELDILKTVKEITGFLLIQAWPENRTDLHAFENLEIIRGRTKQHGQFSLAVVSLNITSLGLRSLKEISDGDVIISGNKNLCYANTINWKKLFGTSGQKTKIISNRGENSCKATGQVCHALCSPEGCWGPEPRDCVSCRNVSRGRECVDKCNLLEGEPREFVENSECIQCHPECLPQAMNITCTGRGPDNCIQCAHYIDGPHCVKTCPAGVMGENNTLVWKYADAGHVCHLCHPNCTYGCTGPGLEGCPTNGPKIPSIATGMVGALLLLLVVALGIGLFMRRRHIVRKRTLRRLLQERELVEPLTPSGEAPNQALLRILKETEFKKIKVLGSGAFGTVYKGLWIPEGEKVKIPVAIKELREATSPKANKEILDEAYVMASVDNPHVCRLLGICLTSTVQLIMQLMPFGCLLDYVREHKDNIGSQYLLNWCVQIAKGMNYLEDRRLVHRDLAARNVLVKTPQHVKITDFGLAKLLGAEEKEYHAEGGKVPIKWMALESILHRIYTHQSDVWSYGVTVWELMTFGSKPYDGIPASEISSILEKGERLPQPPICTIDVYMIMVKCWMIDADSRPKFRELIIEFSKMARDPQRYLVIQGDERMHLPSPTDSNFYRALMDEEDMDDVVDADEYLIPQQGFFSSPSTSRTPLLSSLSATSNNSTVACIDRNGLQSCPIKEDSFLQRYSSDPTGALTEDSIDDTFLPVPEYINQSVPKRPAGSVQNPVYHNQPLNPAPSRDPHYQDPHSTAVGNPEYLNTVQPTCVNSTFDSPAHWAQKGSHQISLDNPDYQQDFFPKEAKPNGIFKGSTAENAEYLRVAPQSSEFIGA

Compound | inhibition [1] | inhibition [2] | inhibition [3] | inhibition [4] | inhibition [5] | inhibition [6] | inhibition [7] | inhibition [8] | inhibition [9] | inhibition [10] | inhibition [11] | inhibition [12] | inhibition [13] | inhibition [14] | inhibition [15] | inhibition [16] | inhibition [17] | inhibition [18] | inhibition [19] | inhibition [20]
CCOc1ccc2c(-c3ccnc(Nc4cc(OC)cc(C(F)(F)F)c4)n3)cnn2n1 | 0.47% | 0.87% | -2.16% | -2.58% | -0.79% | -0.82% | 1.98% | 2.94% | 6.63% | 3.54% | 8.72% | 2.9% | 1.21% | 2.17% | 1.74% | 2.32% | 2.46% | 4.82% | 4.44% | 2.36%
NS(=O)(=O)c1ccc(N/N=C2\C(=O)Nc3cccc(CCc4ccncc4)c32)cc1 | 0.76% | -0.13% | 1.83% | -2.9% | -1.98% | 0.59% | 0.71% | 3.79% | 5.47% | 4.47% | 5.15% | 2.41% | 2.85% | 1.21% | 0.87% | -0.81% | 3.74% | 4.66% | 8.01% | 4.04%
CN1CCC(n2cnc(-c3ccc(F)cc3)c2-c2ccnc(NCCO)n2)CC1 | 4.06% | 1.79% | 5.98% | 2.31% | -0.04% | 5.3% | 5.33% | 7.76% | 14.7% | 8.26% | 10.7% | 4.67% | 2% | 1.85% | 8.07% | 0.93% | 6.66% | 9.26% | 12.3% | 7.03%
CN1CCC(C(=O)Nc2n[nH]c3nc(-c4ccc(O)cc4)c(Br)cc23)CC1 | 2.93% and 1.04% | -0.55% and -2.98% | 1.4% and -0.59% | -3.15% and 0% | -2.77% and -1.38% | -0.96% and 1.14% | -1.23% and 3.96% | 7.94% and 4.03% | 10.9% and 9.16% | 2.8% and -0.98% | 8.11% and 8.66% | 1.14% and 1.43% | 1.83% and 4.59% | -1.77% and 1.07% | -1.46% and 4.54% | 6.86% and 3.66% | 7.03% and 4.93% | 6.26% and 5.04% | 8.49% and 8.92% | 4.47% and -1.58%
COc1cccc(-n2ncc3c(N/N=C/c4ccc(C(=O)NCCN(C)C)cc4)ncnc32)c1 | 4.06% | 4.3% | 25.9% | 1.33% | 5.44% | 3.11% | 6.35% | 2.76% | 15.9% | 14.1% | 46.4% | 5.98% | 7.32% | 6.37% | 30.5% | 0.77% | 10.5% | 23.2% | 49.9% | 3.03%
CS(=O)(=O)CCNCc1ccoc1-c1ccc2ncnc(Nc3ccc(OCc4ccccc4)cc3)c2c1 | 4.58% | -0.19% | -0.52% | -2.48% | -2.19% | 0.44% | 2.32% | 4.33% | 6.25% | 4.8% | 7.96% | 3.15% | 2.98% | 0.88% | 1.51% | 3.25% | 50.9% | 32.3% | 79.9% | -0.1%
